Laboratory results published in PubChem BioAssay AID1159580 (chemical genetic matrix, 2015).
The campaign covered roughly 5,500 compounds. About 2,000 (36%) were called active. Roughly 18% stayed inconclusive and do not appear here. No stated cut-off is given here; in the data, active means normalized growth mostly below about 0.91 (no sharp cut-off); inconclusive means no clear call, values can overlap the other calls; inactive means mostly above about 0.92. The list shows a part of the results.

Assay: chemical genetic growth profiling, strain panel (AID 1159580);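 further: tested at 20 µM; growth read once vehicle control cultures reached saturation at 30 °C; 1 = growth at the plate median or of vehicle wells; lower values mean less growth of the strain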
Conditions: S. cerevisiae deletion strains, growth OD

Measured: normalized growth

COc1cc2c(cc1O)CC[C@@H]1[C@@H]2CC[C@]2(C)[C@@H](O)CC[C@@H]12
inactive: locus YAL040C, strain CLN3, active compounds read low 1.02 | locus YCL061C, strain MRC1 (second series), active compounds read low 1 | locus YDR150W, strain NUM1, active compounds read low 0.964 | locus YDR363W, strain ESC2, active compounds read low 1.02 | locus YER002W, strain NOP16, active compounds read low 0.994 | locus YGR078C, strain PAC10, active compounds read low 1 | locus YJR075W, strain HOC1, active compounds read low 1.03 | locus YNL153C, strain GIM3, active compounds read low 0.936 | locus YNL175C, strain NOP13, active compounds read low 1.01 | locus YNL197C, strain WHI3, active compounds read low 1.03 | locus YNL224C, strain SQS1, active compounds read low 1.03 | locus YOR083W, strain WHI5 (second series), active compounds read low 0.982 | locus YPL241C, strain CIN2, active compounds read low 0.996
